About 79,000 compounds went through this panel and 15% of them were active in at least one assay; those are over-represented in the sample as a whole. Calls of active or inactive are those of the source. Cut-off read from the data, not from the text of the source: active = growth inhibition above about 70%; inactive = the rest.
Experiments:
[1] = NCI Yeast Anticancer Drug Screen. Data for the rad50 strain (AID 155);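 note: 0% = growth of vehicle-only cultures of the same strain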; settings: S. cerevisiae rad50 strain growth inhibition, stronger effect = higher value
Procedure, shortened: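 Relative growth inhibition (compound vs vehicle) was measured in yeast with a defined repair-gene alteration.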

[2] = NCI Yeast Anticancer Drug Screen. Data for the mec2-1 strain (AID 157); settings: S. cerevisiae mec2-1 strain, stronger effect = higher value
Procedure, shortened: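 Growth inhibition is read against vehicle-treated controls after compound exposure of the mec2-1 yeast strain, which is defective in DNA damage repair or cell cycle control.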

[3] = NCI Yeast Anticancer Drug Screen. Data for the sgs1 mgt1 strain (AID 161);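 note: 0% = growth of cultures given vehicle only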; settings: S. cerevisiae sgs1 mgt1 strain, stronger effect = higher value
Procedure, shortened: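 Percent growth inhibition was derived by comparing compound-exposed mutant yeast with vehicle-exposed cultures. The strain carries alterations in DNA damage repair.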

[4] = NCI Yeast Anticancer Drug Screen. Data for the cln2 rad14 strain (AID 165);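 note: 0% = growth equal to vehicle treated cultures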; settings: S. cerevisiae cln2 rad14 strain, stronger effect = higher value
Procedure, shortened: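 Growth inhibition, relative to vehicle-treated controls, is the read-out. The test organism is a yeast strain with defined genetic alterations, cln2 rad14.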

[5] = NCI Yeast Anticancer Drug Screen. Data for the bub3 strain (AID 167); settings: S. cerevisiae bub3 mutant strain, stronger effect = higher value
Procedure, shortened: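 Screening used yeast with an engineered genetic alteration affecting cell cycle control. Compound-exposed cultures were compared with vehicle cultures, and reduced growth was taken as inhibition.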

[6] = NCI Yeast Anticancer Drug Screen. Data for the mlh1 rad18 strain (AID 175); settings: S. cerevisiae mlh1 rad18 strain growth inhibition, stronger effect = higher value
Procedure, shortened: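 Cells of a genetically altered yeast strain, deficient in DNA damage repair, were treated with compound. Their growth was then compared with that of vehicle-treated cultures to give inhibition.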

[7] = at 5.0 µM (retest, dose inferred, filed as 0.5)
[8] = at 50.0 µM (retest, dose inferred, filed as 5.0)

Measured: growth inhibition

COC(=O)C1(Cc2ccccc2C)Cc2ccc(C)cc2C1=O (stereo not given)
inactive: [1]; [7] -1% | [1]; [8] 22% | [1]; at 50.0 µM 49.3% | [2]; [7] -2% | [2]; [8] 28% | [2]; at 50.0 µM 25.9% | [3]; [7] 13% | [3]; [8] 47% | [3]; at 50.0 µM 64.9% | [4]; [7] -3% | [4]; [8] 4% | [4]; at 50.0 µM 31.8% | [5]; [7] 9% | [5]; at 50.0 µM 64.3% | [6]; [7] -2% | [6]; [8] 30% | [6]; at 50.0 µM 65.9%
active: [5]; [8] 71%

CC1=C(C(=O)OCCO[N+](=O)[O-])C(c2cccc([N+](=O)[O-])c2)C(C(=O)OC(C)C)=C(C)N1 (stereo not given)
active: [1]; [8] 91% | [1]; at 50.0 µM 79.2% | [2]; [8] 92% | [2]; at 50.0 µM 83% | [3]; [8] 91% | [3]; at 50.0 µM 87.5% | [4]; [8] 87% | [4]; at 50.0 µM 81.5% | [5]; [8] 88% | [5]; at 50.0 µM 85.3% | [6]; [8] 95% | [6]; at 50.0 µM 71%
inactive: [1]; [7] 13% | [2]; [7] 10% | [3]; [7] -22% | [4]; [7] -3% | [5]; [7] -3% | [6]; [7] 12%

ClCc1ccc(OCc2ccccc2)c(OCc2ccccc2)c1
active: [1]; at 50.0 µM 79% | [3]; [8] 87% | [3]; at 50.0 µM 89.2% | [4]; at 50.0 µM 82.3% | [5]; [8] 77% | [5]; at 50.0 µM 87.2% | [6]; [8] 87% | [6]; at 50.0 µM 94.2%
inactive: [1]; [7] 4% | [1]; [8] 51% | [2]; [7] 2% | [2]; [8] 67% | [2]; at 50.0 µM 62.3% | [3]; [7] 4% | [4]; [7] 0% | [4]; [8] 48% | [5]; [7] 6% | [6]; [7] 17%

CCOc1ccccc1NC(=O)/C(Cl)=C(\Cl)C(=O)O
active: [1]; [7] 100% | [1]; [8] 99% | [1]; at 50.0 µM 99% | [2]; [7] 100% | [2]; [8] 100% | [2]; at 50.0 µM 98.3% | [3]; [7] 100% | [3]; [8] 100% | [3]; at 50.0 µM 95.2% | [4]; [7] 100% | [4]; [8] 99% | [5]; [7] 100% | [5]; [8] 100% | [6]; [7] 100% | [6]; [8] 100% | [6]; at 50.0 µM 76%
inactive: [4]; at 50.0 µM 56.8% | [5]; at 50.0 µM 64.4%

CN1CCN(C2=C(Cl)C3(OCCS3)C(F)(F)C2(F)F)CC1 (stereo not given)
inactive: [1]; [7] -1% | [1]; [8] -42% | [1]; at 50.0 µM 34.1% | [2]; [7] 26% | [2]; [8] 53% | [2]; at 50.0 µM 34.2% | [3]; [7] 15% | [3]; [8] 58% | [3]; at 50.0 µM 53.7% | [4]; [7] 1% | [4]; [8] 29% | [4]; at 50.0 µM 49.2% | [5]; [7] 5% | [5]; [8] 22% | [5]; at 50.0 µM 39.9% | [6]; [7] 20% | [6]; [8] 68% | [6]; at 50.0 µM 48.1%

Oc1cccc(-c2nc(-c3ccccc3)c(-c3ccccc3)[nH]2)c1
inactive: [1]; [7] 57% | [1]; [8] 58% | [2]; [7] -2% | [2]; [8] 22% | [3]; [7] 29% | [3]; [8] 69% | [3]; at 50.0 µM 53.1% | [4]; [7] 8% | [4]; [8] 22% | [5]; [7] 32% | [5]; [8] 43% | [6]; [7] 29% | [6]; [8] 43%
active: [1]; at 50.0 µM 98.5% | [2]; at 50.0 µM 98.8% | [4]; at 50.0 µM 99.2% | [5]; at 50.0 µM 98.8% | [6]; at 50.0 µM 98.5%

C[n+]1c(-c2ccc(/C=N/Nc3n[nH]c(=S)n3/N=C/c3ccc(-c4cn5ccsc5[n+]4C)cc3)cc2)cn2ccsc21
inactive: [1]; [7] -14% | [2]; [7] -2% | [3]; [7] -4% | [4]; [7] -6% | [5]; [7] -29% | [6]; [7] -2%
active: [1]; [8] 97% | [1]; at 50.0 µM 97.9% | [2]; [8] 97% | [2]; at 50.0 µM 94.2% | [3]; [8] 96% | [3]; at 50.0 µM 95.3% | [4]; [8] 94% | [4]; at 50.0 µM 93.8% | [5]; [8] 98% | [5]; at 50.0 µM 96.5% | [6]; [8] 97% | [6]; at 50.0 µM 93.5%

CCOC(=O)CSC(=S)N1CCOCC1
inactive: [1]; [7] -3% | [1]; [8] -2% | [1]; at 50.0 µM 37% | [2]; [7] -2% | [2]; [8] -10% | [2]; at 50.0 µM -9.1% | [3]; [7] -4% | [3]; [8] -6% | [3]; at 50.0 µM -10.6% | [4]; [7] -5% | [4]; [8] -9% | [4]; at 50.0 µM -32.2% | [5]; [7] -1% | [5]; [8] -6% | [5]; at 50.0 µM -3.9% | [6]; [7] -2% | [6]; [8] 0% | [6]; at 50.0 µM -29.2%

COC(=O)CCC(=O)N1C/C(=C\c2ccccc2)C(=O)/C(=C/c2ccccc2)C1
active: [1]; at 50.0 µM 88.6% | [2]; at 50.0 µM 95.3% | [3]; at 50.0 µM 92.5% | [5]; at 50.0 µM 92.5% | [6]; at 50.0 µM 95%
inactive: [1]; [7] 5% | [1]; [8] 41% | [2]; [7] 23% | [2]; [8] 42% | [3]; [7] 5% | [3]; [8] 56% | [4]; [7] 9% | [4]; [8] 19% | [4]; at 50.0 µM 16.5% | [5]; [7] 2% | [5]; [8] 22% | [6]; [7] 7% | [6]; [8] 38%

O=S(=O)(Nc1ccccc1)c1ccccc1CC(O)(c1ccccc1)c1ccccc1
inactive: [1]; [7] 46% | [2]; [7] 67% | [4]; [7] 59% | [5]; [7] 40%
active: [1]; [8] 90% | [1]; at 50.0 µM 90% | [2]; [8] 94% | [2]; at 50.0 µM 93% | [3]; [7] 98% | [3]; [8] 94% | [3]; at 50.0 µM 91.2% | [4]; [8] 89% | [4]; at 50.0 µM 90.4% | [5]; [8] 90% | [5]; at 50.0 µM 90.4% | [6]; [7] 90% | [6]; [8] 90% | [6]; at 50.0 µM 89.2%
